# Test results taken from paper PMC7862700, “An all-to-all approach to the identification of sequence-specific readers for epigenetic DNA modifications on cytosine”.
# Columns and labels:
# Test in all cases: DAPPL (digital affinity profiling via proximity ligation, sequencing); 10 mM Tris-HCl pH 7.5, 50 mM NaCl, 1 mM DTT, 4% glycerol, room temperature, 30 min; GST-TFs on glutathione beads, 16-mer random dsDNA library, 0.1% formaldehyde crosslink after washing; high values mean tight binding
# [1] = target: T1, FLI1 (Homo sapiens, UniProt Q01543 1-452); details: protein: recombinant; tags: N-terminal GST; dsDNA, one strand shown
# T1 sequence: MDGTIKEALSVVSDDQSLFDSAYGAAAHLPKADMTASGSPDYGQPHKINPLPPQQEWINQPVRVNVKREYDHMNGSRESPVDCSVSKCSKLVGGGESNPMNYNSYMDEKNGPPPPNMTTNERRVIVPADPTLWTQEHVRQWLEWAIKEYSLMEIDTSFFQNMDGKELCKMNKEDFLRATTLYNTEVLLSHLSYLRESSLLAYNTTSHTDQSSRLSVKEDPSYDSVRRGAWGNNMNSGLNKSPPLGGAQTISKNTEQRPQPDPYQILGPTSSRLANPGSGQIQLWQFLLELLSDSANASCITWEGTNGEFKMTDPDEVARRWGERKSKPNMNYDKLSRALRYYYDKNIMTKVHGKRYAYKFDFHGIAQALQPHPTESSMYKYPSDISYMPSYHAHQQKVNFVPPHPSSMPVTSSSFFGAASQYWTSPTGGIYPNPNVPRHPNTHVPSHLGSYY
# How it was run: (§1)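 Human transcription factors carrying a GST fusion were produced in yeast, bound to glutathione beads, tagged with DNA barcodes and pooled together with a tag-only sample. Each pool was held with 200 nmole of a random double-stranded 16-mer DNA library in Tris/NaCl/DTT/glycerol buffer for 30 min at room temperature, then washed, crosslinked in 0.1% formaldehyde, proximity-ligated with BsaI/T4 ligase (1 h, 37 °C), PCR-amplified and sequenced on an Illumina NextSeq500. Binding signal is the read frequency of each hexamer for a given factor divided by its frequency in the tag-only sample.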
# [2] = target: T2, ELK1 (Homo sapiens, UniProt P19419 1-428); details: protein: recombinant; tags: N-terminal GST; dsDNA, one strand shown
# T2 sequence: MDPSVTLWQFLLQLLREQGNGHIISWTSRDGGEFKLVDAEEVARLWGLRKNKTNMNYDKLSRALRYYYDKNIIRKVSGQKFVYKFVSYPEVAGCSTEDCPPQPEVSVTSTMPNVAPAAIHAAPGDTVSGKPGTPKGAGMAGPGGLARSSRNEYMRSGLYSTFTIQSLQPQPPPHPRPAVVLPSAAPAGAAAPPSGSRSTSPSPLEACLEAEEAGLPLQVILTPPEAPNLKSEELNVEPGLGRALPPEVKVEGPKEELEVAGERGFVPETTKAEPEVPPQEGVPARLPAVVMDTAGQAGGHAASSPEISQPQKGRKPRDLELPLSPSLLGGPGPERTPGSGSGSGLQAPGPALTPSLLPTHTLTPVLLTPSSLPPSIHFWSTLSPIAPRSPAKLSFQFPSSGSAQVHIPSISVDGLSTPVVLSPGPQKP
# How it was run: as §1
# [3] = target: T3, GABPA (Homo sapiens, UniProt Q06546 1-454); details: protein: recombinant; tags: N-terminal GST; dsDNA, one strand shown
# T3 sequence: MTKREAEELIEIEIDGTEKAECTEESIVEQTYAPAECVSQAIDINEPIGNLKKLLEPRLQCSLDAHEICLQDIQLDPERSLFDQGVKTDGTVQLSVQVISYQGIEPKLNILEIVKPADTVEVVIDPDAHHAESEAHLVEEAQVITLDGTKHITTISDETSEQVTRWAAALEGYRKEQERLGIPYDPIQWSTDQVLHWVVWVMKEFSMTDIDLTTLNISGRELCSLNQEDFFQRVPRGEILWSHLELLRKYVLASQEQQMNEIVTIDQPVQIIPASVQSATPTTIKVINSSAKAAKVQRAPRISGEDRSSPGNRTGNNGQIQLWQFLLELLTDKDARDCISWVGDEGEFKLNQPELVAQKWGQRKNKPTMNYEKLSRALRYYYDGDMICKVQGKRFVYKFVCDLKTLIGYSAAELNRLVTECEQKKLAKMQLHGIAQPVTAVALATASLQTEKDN
# How it was run: as §1
# [4] = target: T4, ERG (Homo sapiens, UniProt P11308 1-479); details: protein: recombinant; tags: N-terminal GST; dsDNA, one strand shown
# T4 sequence: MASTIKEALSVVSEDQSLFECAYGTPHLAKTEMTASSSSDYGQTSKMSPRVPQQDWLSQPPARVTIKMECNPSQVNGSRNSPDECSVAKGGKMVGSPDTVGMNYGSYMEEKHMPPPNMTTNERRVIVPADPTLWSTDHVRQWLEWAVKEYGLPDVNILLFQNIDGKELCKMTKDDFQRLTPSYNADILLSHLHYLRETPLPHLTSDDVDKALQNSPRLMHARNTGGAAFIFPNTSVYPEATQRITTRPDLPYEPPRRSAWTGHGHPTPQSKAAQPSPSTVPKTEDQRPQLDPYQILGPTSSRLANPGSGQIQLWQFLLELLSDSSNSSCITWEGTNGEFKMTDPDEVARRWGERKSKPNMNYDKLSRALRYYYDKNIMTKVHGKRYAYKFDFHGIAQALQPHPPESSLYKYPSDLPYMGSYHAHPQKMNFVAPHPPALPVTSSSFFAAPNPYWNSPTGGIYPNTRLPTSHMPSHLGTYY
# How it was run: as §1
# [5] = target: ELF1 (Homo sapiens, UniProt P32519 1-619); details: protein: recombinant; tags: N-terminal GST; dsDNA, one strand shown
# How it was run: as §1
# [6] = target: T5, EHF (Homo sapiens, UniProt Q9NZC4 1-300); details: protein: recombinant; tags: N-terminal GST; dsDNA, one strand shown
# T5 sequence: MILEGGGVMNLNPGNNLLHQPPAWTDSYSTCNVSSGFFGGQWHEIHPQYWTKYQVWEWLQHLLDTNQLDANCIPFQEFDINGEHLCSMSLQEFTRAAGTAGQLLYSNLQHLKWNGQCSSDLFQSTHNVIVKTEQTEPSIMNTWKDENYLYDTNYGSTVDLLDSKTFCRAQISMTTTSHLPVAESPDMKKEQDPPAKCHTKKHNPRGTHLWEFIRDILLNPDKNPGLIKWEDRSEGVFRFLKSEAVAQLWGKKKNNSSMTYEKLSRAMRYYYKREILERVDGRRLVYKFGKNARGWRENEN
# How it was run: as §1
# [7] = target: SPI1 (Homo sapiens, UniProt P17947 1-270); details: protein: recombinant; tags: N-terminal GST; dsDNA, one strand shown
# How it was run: as §1
# [8] = target: SPIB (Homo sapiens, UniProt Q01892 1-262); details: protein: recombinant; tags: N-terminal GST; dsDNA, one strand shown
# How it was run: as §1
# [9] = target: T6, ELK3 (Homo sapiens, UniProt P41970 1-407); details: protein: recombinant; tags: N-terminal GST; dsDNA, one strand shown
# T6 sequence: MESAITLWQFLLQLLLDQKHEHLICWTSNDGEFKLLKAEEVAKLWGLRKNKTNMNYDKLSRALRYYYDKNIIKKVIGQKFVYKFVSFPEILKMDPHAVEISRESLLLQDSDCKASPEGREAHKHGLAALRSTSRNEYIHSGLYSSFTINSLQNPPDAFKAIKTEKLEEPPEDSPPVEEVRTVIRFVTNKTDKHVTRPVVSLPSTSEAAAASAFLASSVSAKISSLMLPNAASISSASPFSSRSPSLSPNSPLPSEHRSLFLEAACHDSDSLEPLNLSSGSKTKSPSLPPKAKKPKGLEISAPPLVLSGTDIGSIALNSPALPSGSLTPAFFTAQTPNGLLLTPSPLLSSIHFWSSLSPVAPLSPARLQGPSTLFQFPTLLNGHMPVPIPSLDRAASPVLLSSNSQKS
# How it was run: as §1
# [10] = target: T7, FEV (Homo sapiens, UniProt Q99581 1-238); details: protein: recombinant; tags: N-terminal GST; dsDNA, one strand shown
# T7 sequence: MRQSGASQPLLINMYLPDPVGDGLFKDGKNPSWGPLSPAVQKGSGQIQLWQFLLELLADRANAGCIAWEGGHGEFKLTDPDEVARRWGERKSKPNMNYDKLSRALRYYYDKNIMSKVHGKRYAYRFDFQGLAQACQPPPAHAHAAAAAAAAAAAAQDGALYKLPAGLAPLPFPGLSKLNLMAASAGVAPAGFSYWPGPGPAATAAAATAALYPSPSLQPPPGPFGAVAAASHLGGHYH
# How it was run: as §1
# [11] = target: ETV5 (Homo sapiens, UniProt P41161 1-510); details: protein: recombinant; tags: N-terminal GST; dsDNA, one strand shown
# How it was run: as §1
# [12] = target: HSF1 (Homo sapiens, UniProt Q00613 1-529); details: protein: recombinant; tags: N-terminal GST; chain copies: 3; dsDNA, one strand shown
# How it was run: as §1
# [13] = target: T8, SPIC (Homo sapiens, UniProt Q8N5J4 1-248); details: protein: recombinant; tags: N-terminal GST; dsDNA, one strand shown
# T8 sequence: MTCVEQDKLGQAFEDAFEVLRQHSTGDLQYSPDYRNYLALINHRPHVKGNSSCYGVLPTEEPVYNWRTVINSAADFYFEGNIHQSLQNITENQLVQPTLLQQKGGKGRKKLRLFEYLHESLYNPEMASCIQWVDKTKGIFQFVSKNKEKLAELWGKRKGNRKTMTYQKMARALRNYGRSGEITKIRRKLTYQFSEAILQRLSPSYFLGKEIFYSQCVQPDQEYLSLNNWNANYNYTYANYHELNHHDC
# How it was run: as §1
# [14] = target: ELF4 (Homo sapiens, UniProt Q99607 1-663); details: protein: recombinant; tags: N-terminal GST; dsDNA, one strand shown
# How it was run: as §1
# [15] = target: T9, ELK4 (Homo sapiens, UniProt P28324-2 1-405); details: protein: recombinant; tags: N-terminal GST; dsDNA, one strand shown
# T9 sequence: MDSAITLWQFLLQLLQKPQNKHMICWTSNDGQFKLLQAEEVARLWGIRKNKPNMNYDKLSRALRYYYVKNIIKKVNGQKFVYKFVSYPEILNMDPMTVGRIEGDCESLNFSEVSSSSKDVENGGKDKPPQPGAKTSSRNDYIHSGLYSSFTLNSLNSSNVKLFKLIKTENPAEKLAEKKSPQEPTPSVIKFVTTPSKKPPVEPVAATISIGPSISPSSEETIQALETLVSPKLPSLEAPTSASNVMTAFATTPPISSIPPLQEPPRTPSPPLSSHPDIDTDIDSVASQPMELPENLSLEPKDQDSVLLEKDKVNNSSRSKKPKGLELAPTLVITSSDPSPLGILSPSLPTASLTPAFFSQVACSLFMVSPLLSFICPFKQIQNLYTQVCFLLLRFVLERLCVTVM
# How it was run: as §1
# [16] = target: T10, ETV2 (Homo sapiens, UniProt O00321 1-342); details: protein: recombinant; tags: N-terminal GST; dsDNA, one strand shown
# T10 sequence: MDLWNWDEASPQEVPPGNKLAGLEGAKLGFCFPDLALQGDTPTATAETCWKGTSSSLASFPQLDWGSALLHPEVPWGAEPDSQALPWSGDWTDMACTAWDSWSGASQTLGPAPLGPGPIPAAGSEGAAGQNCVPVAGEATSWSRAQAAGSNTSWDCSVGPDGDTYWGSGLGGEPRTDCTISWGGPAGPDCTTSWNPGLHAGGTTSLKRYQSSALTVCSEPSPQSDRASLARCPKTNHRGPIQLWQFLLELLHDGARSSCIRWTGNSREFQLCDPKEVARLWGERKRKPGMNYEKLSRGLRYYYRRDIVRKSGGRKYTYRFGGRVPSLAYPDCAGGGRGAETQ
# How it was run: as §1
# [17] = target: T11, ELF3 (Homo sapiens, UniProt P78545 1-371); details: protein: recombinant; tags: N-terminal GST; dsDNA, one strand shown
# T11 sequence: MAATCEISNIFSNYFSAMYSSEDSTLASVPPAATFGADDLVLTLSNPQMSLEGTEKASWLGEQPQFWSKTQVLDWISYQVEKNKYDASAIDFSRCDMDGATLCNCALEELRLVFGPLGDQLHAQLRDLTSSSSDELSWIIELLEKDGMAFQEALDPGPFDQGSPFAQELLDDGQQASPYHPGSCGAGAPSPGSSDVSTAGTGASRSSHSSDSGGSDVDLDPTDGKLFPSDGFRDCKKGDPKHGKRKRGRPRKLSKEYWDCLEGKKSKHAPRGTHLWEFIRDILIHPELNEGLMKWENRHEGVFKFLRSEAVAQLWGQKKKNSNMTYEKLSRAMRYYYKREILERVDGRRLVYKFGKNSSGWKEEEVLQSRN
# How it was run: as §1
# [18] = target: CRX (Homo sapiens, UniProt O43186 1-299); details: protein: recombinant; tags: N-terminal GST; dsDNA, one strand shown
# How it was run: as §1
# [19] = target: ETV1 (Homo sapiens, UniProt P50549 1-477); details: protein: recombinant; tags: N-terminal GST; dsDNA, one strand shown
# How it was run: as §1
# SPIB, sequence (Q01892 whole entry): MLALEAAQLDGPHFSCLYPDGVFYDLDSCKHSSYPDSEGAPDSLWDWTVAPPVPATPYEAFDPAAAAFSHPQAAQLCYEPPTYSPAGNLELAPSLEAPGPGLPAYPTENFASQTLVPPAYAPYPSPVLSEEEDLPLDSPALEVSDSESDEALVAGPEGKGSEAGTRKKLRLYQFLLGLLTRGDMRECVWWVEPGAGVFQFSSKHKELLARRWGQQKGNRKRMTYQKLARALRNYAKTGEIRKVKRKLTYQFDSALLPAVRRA
# CRX, sequence (O43186 whole entry): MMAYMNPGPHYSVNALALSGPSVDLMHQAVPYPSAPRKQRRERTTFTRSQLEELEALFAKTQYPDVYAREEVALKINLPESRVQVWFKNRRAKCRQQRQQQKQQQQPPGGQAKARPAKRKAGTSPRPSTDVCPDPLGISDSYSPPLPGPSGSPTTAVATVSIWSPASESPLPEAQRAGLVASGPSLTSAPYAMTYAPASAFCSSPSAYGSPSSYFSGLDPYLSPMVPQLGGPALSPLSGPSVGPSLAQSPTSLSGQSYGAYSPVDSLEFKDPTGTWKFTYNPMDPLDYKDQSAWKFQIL
# HSF1, sequence (Q00613 whole entry): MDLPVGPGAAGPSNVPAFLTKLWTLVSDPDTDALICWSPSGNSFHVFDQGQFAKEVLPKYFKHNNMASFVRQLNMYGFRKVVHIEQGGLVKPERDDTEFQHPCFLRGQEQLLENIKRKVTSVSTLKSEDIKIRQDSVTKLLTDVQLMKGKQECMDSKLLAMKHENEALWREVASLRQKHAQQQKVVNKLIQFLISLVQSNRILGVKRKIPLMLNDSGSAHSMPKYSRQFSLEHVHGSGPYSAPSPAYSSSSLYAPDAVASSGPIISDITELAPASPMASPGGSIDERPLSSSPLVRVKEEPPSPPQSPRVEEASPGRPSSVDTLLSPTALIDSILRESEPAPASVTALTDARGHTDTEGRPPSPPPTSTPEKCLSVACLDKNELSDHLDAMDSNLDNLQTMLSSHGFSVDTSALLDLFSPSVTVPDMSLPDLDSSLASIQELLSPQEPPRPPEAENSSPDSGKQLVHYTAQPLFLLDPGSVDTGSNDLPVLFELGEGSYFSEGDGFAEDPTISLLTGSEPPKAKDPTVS
# ETV5, sequence (P41161 whole entry): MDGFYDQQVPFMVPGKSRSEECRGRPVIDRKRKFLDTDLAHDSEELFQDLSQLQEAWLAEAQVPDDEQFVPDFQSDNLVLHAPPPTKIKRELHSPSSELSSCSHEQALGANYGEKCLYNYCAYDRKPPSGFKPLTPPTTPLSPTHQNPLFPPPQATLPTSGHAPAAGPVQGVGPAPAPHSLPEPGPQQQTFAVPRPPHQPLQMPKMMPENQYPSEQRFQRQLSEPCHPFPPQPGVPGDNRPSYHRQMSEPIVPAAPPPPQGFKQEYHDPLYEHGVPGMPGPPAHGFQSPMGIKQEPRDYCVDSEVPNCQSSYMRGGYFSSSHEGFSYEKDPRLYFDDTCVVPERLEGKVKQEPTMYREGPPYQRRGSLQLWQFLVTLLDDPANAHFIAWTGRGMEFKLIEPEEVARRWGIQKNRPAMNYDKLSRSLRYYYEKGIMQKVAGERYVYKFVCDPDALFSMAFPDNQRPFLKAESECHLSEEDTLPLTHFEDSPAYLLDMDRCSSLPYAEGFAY
# ELF4, sequence (Q99607 whole entry): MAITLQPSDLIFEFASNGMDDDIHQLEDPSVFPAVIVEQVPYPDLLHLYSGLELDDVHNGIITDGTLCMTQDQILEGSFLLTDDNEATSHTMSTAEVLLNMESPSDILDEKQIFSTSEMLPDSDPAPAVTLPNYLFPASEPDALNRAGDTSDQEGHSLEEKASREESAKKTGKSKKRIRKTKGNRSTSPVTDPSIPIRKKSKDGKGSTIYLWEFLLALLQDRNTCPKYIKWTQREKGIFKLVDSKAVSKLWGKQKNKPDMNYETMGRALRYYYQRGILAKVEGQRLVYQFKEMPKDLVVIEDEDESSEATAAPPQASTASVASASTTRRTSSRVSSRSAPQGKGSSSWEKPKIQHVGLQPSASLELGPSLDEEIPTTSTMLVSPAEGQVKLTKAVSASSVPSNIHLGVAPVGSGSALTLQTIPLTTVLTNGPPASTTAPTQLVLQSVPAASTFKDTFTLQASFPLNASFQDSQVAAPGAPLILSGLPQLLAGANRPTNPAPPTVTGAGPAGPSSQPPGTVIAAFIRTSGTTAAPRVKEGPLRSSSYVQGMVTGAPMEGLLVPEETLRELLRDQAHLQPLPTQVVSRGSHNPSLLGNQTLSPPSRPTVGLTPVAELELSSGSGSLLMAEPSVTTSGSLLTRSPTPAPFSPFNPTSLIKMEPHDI
# ETV1, sequence (P50549 whole entry): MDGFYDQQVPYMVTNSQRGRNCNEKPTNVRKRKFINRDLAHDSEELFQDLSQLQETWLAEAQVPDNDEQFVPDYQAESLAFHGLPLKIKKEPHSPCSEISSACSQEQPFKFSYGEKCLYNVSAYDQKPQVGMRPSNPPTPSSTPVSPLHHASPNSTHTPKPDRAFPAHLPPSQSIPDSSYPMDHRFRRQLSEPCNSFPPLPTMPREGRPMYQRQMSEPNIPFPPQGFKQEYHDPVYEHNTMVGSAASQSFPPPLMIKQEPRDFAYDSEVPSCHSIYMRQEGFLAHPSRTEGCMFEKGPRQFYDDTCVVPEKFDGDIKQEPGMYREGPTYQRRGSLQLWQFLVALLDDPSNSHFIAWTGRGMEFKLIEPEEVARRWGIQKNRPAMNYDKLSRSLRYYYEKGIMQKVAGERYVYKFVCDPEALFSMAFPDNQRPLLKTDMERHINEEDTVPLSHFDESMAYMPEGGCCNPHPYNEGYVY
# ELF1, sequence (P32519 whole entry): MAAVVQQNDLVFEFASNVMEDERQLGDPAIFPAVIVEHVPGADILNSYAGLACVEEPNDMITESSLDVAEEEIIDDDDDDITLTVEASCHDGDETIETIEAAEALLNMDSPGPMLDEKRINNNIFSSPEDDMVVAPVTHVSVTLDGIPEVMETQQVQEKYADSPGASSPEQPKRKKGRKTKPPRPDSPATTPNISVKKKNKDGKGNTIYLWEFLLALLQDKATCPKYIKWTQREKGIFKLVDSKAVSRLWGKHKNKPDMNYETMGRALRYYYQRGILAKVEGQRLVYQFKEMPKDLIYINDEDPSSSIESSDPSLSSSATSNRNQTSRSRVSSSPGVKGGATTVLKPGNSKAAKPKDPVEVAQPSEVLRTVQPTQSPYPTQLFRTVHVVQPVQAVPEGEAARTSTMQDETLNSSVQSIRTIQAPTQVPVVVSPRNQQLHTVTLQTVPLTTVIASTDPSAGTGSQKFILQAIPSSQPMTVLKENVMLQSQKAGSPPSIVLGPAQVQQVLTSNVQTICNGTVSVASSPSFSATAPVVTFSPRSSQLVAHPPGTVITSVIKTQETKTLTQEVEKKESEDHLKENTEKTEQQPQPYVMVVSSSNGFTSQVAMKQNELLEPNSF
sequence,measurement,setting,value
CCTGAA,binding signal,[1],"1.35 fold enrichment (6-mer frequency, TF over GST control)"
same,binding signal,[2],"1.39 fold enrichment (6-mer frequency, TF over GST control)"
same,binding signal,[3],"1.39 fold enrichment (6-mer frequency, TF over GST control)"
same,binding signal,[4],"1.41 fold enrichment (6-mer frequency, TF over GST control)"
same,binding signal,[5],"1.35 fold enrichment (6-mer frequency, TF over GST control)"
same,binding signal,[6],"1.33 fold enrichment (6-mer frequency, TF over GST control)"
same,binding signal,[7],"1.35 fold enrichment (6-mer frequency, TF over GST control)"
same,binding signal,[8],"1.42 fold enrichment (6-mer frequency, TF over GST control)"
same,binding signal,[9],"1.32 fold enrichment (6-mer frequency, TF over GST control)"
same,binding signal,[10],"1.4 fold enrichment (6-mer frequency, TF over GST control)"
same,binding signal,[11],"1.38 fold enrichment (6-mer frequency, TF over GST control)"
same,binding signal,[12],"1.54 fold enrichment (6-mer frequency, TF over GST control)"
same,binding signal,[13],"1.28 fold enrichment (6-mer frequency, TF over GST control)"
same,binding signal,[14],"1.31 fold enrichment (6-mer frequency, TF over GST control)"
same,binding signal,[15],"1.41 fold enrichment (6-mer frequency, TF over GST control)"
same,binding signal,[16],"1.47 fold enrichment (6-mer frequency, TF over GST control)"
same,binding signal,[17],"1.21 fold enrichment (6-mer frequency, TF over GST control)"
same,binding signal,[18],"1.22 fold enrichment (6-mer frequency, TF over GST control)"
same,binding signal,[19],"1.38 fold enrichment (6-mer frequency, TF over GST control)"
